Results filed as inconclusive are left out. Active and inactive are the calls of the source. Calls come from the whole dose curve; as a rule, active = well fitted inhibition curve with a large enough effect; inconclusive = small, poorly fitted or top-dose-only effect; inactive = flat fitted curve, though single readings scatter.
% is set by controls: 0 for no effect and ±100 for the full control effect.

The first experiment can be described thus: Drug repurposing screens with cells derived from glioblastoma tumor samples (AID 1345199). Note: nearly all actives have a fitted effect of over 40% in size. The note with it: GBM patient neurospheres viability, ATP luminescence, 48 h; at 20 µM (top of the series); tumour line C. The procedure, abridged:
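Four patient lines of CD133+ GBM neurospheres were screened at several concentrations; hits were retested in those lines plus three slower-growing GBM lines, using 48-hour treatment and ATP-based viability.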
`C[n+]1ccccc1/C=N/O`: the activity, negative = cell killing is -23.9% (inactive).

For the molecule `CC(=O)[C@@]1(O)CC[C@H]2[C@@H]3C[C@H](C)C4=CC(=O)C=C[C@]4(C)[C@@]3(F)[C@@H](O)C[C@@]21C`, the activity, negative = cell killing is -10.6% (inactive).

Regarding `CCC(C)(CN(C)C)OC(=O)c1ccccc1` (stereo not given), the activity, negative = cell killing is -12.8% (inactive).

The experiment is the same for the next values; noted with them: GBM patient neurospheres viability, ATP luminescence, 48 h; at 21.2 µM (top of the series); tumour line B.
Turning to `COc1ccc2cc(CCC(C)=O)ccc2c1`, the activity, negative = cell killing was -27.9% (inactive).

As for `C[n+]1ccccc1/C=N/O`, the activity, negative = cell killing was -15% (inactive).

Take `CC(=O)[C@@]1(O)CC[C@H]2[C@@H]3C[C@H](C)C4=CC(=O)C=C[C@]4(C)[C@@]3(F)[C@@H](O)C[C@@]21C`: the activity, negative = cell killing was 4.4% (inactive).

As to `CCC(C)(CN(C)C)OC(=O)c1ccccc1` (stereo not given), the activity, negative = cell killing is -2.39% (inactive).

The same experiment, now with this note: GBM patient neurospheres viability, ATP luminescence, 48 h; at 21.2 µM (top of the series); tumour line D.
For the molecule `C[n+]1ccccc1/C=N/O`, the activity, negative = cell killing is -26.7% (inactive).

For `CC(=O)[C@@]1(O)CC[C@H]2[C@@H]3C[C@H](C)C4=CC(=O)C=C[C@]4(C)[C@@]3(F)[C@@H](O)C[C@@]21C`, the activity, negative = cell killing was -1.22% (inactive).

On to `CCC(C)(CN(C)C)OC(=O)c1ccccc1` (stereo not given), for which the activity, negative = cell killing was -5.13% (inactive).
